Bioassay records: PubChem, several laboratories
KKLEB cytotox: cytotoxicity in KKLEB CF airway cells, primary screen, cytotoxicity control for CF NF-kB inhibitor project, cell-based, uHTS, fluorescence assay plates | activity change (cytotoxicity), % at 5 µM | 360,000 compounds, 0.36% hits | KKLEB CF airway cells viability, ATPlite luminescence, overnight; active compounds read low; cells stimulated with P. aeruginosa culture filtrate;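 active means corrected activity change at or below -50% at 5 µM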
TRPM1 prom inh: inhibitors of MITF-dependent TRPM1 promoter reporter, primary screen, cell-based, SK-MEL-5, single point, luciferase; inhibition, % at 12.5 µM; AID 488899, 2010; SK-MEL-5 TRPM1 promoter luciferase, 24 h; 330,000 compounds, 0.83% hits;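 active means mean inhibition across replicates of 60% or more, whatever share of single replicates reaches that level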
HIF-2a block: HIF-2a reporter inhibitors, primary screen, luminescence, 786-0 RCC cells. 360,000 compounds, 0.72% hits. inhibition, % at 18.8 µM. 786-0 RCC cells HIF-2a reporter, luciferase luminescence, overnight;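 active means inhibition of the luminescence signal of 40% or more relative to plate controls, in a single-dose primary screen at 18.75 µM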
CF NFkB block: inhibitors of PAF-induced NF-kB signaling, primary screen, cell-based, GFP fluorescence, uHTS; KKLEB NF-kB-GFP reporter, GFP fluorescence overnight; inhibition, % at 5 µM; 360,000 compounds, 0.86% hits;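 active means at least 50% inhibition at 5 µM, scaled per plate between neutral and stimulator controls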;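 further: PAF is a Pseudomonas aeruginosa culture filtrate used as stimulus; plate controls were PAF-stimulated DMSO wells for no effect and unstimulated DMSO wells for full effect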
Peg3 prom inh: Peg3 promoter-driven luciferase inhibitors, primary screen, cell-based, HeLa, luciferase luminescence; HeLa PEG-Prom luciferase reporter, overnight; inhibition, % at 20 µM; 360,000 compounds, 1.7% hits; AID 588405, 2011;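 active means inhibition of at least 50% at 20 µM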
Shn3 inh set2: reduction of Shn3 3'UTR firefly luciferase signal, primary screen, Schnurri-3 inhibitor project, cell-based, Clone20 osteoblasts, set 2; 360,000 compounds, 0.52% hits; Clone20 osteoblast Shn3 3'UTR firefly luciferase, 24 h; inhibition, % at 12.5 µM;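 active means mean inhibition of at least 75% with every replicate also reaching 75%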;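 further: 0% = median of neutral control wells and 100% = pilot-screen positive control compound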
Mdm2-MdmX confirm: retested Mdm2-MdmX interaction blockers, confirmation, cell-based, luminescence, single concentration, set 2; shares compounds with HIF-2a block; SaOS-2 split-luciferase Mdm2/MdmX complementation; inhibition, % at 8 µM; 740 compounds, 99% hits; AID 504601, 2011;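 active means mean inhibition of the luminescence signal across two replicates at or above 26 percent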
Target sequence (O15151 whole entry, looked up): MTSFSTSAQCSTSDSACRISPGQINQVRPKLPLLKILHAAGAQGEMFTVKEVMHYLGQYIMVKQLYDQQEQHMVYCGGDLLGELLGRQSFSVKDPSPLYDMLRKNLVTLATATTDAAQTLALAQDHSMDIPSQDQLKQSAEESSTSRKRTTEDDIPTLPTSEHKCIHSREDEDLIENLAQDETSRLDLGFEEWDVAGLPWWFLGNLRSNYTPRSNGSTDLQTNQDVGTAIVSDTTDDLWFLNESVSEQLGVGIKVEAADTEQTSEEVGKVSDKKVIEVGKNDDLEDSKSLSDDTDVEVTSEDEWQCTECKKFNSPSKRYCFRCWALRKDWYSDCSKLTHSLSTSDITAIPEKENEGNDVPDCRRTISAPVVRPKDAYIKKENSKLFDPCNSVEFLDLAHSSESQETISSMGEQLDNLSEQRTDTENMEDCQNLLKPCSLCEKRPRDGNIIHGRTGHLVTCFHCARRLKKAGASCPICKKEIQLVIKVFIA
Target sequence (Q00987 whole entry, looked up): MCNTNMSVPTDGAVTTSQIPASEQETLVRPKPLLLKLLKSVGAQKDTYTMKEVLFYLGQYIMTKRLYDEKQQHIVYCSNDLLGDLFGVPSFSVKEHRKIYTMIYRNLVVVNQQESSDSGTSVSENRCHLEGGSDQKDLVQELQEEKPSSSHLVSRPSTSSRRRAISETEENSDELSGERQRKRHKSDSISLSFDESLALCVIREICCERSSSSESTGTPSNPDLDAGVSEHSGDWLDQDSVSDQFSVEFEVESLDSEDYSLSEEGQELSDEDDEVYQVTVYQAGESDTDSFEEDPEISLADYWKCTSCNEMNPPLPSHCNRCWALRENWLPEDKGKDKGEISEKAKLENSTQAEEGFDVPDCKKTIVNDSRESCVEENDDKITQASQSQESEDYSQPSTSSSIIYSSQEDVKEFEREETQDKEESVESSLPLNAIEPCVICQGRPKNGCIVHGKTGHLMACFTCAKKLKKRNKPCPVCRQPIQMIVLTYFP
HIF-2a conf: HIF-2a reporter inhibitor retest, confirmation, luminescence, 786-0 RCC cells | HIF-2a luciferase reporter luminescence, overnight | shares compounds with HIF-2a block | 1,800 compounds, 56% hits | inhibition, % at 18.8 µM;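 active means mean inhibition across four replicates of at least 40 percent at the single tested concentration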
HIF-1a counter: HIF-1a luciferase reporter signal reduction – MiaPaCa-2 cells, single concentration, counter-screen for HIF-2a inhibitor project, confirmation | MiaPaCa-2 HIF-1a luciferase reporter, desferoxamine, overnight | AID 651589, 2012 | inhibition, % at 18.8 µM | 1,800 compounds, 72% hits | shares compounds with HIF-2a block;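 active means mean inhibition of the reporter signal across four replicates at the single tested dose of 50% or more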
* marks the source's active call; other numbers are inactive results; ? = inconclusive; . = no result shown. Most compounds without a hit are left out; they make up all but 2.8% or so of the library.

SMILES | KKLEB cytotox | TRPM1 prom inh | HIF-2a block | CF NFkB block | Peg3 prom inh | Shn3 inh set2 | HIF-2a conf | HIF-1a counter | others
O=C(NCc1cccnc1)c1cc(C2CCCCN2C(=O)CCCc2ccccc2)on1 (stereo not drawn) | 28 | . | 23 | -55 | 8 | 8 | . | .
CC1=CC(C)C(=O)N(C)C(C)=C1 (stereo not drawn) | -7 | . | 2 | -13 | -10 | 7 | . | .
NS(=O)(=O)c1ccc(N/N=C/c2cn(-c3ccccc3)nc2-c2cccs2)cc1 | 7 | -57 | -216 | -15 | -102 | -1 | . | .
O=C(Nc1ccc(N2CCCC2)c(Cl)c1)c1ccco1 | 2 | -41 | -194 | -26 | -147 | -14 | . | .
O=S(=O)(/C=C/C=C/S(=O)(=O)c1ccccc1)c1ccccc1 | -42 | 111* | 95* | 92* | 100* | 98* | 96* | 105*
COc1ccc(Cl)cc1CC1(C)C(=O)Nc2ccc(-c3ccccc3OC)cc21 (stereo not drawn) | 3 | . | -2 | 17 | 18 | 32 | . | .
COc1ccc(NC(=O)CN(C)C(=O)c2cc(-c3cccs3)nn2-c2ccccc2)cc1 | -3 | 0 | 7 | 2 | 28 | -4 | . | .
CCC(=O)Nc1ccc(S(=O)(=O)Nc2cccc(C)c2)cc1OC | -6 | 11 | 14 | -25 | 23 | -11 | . | .
Nc1ccc(O)c2c(=O)cc(-c3ccccc3Cl)oc12 | -11 | -112 | -262 | 11 | -239 | -64 | . | .
C/C=C/C(=O)OCC(=O)Nc1cc(-c2cc(C)c(C)cc2C)nn1-c1ccccc1 | -15 | 11 | -3 | 6 | 10 | 3 | . | .
Cc1ccc(-n2nc3ccc(N)cc3n2)c(C)c1 | 5 | 6 | 56* | -37 | -174 | 14 | 76* | 17
O=C(OCn1ncc(Cl)c(Cl)c1=O)c1ccc(C(F)(F)F)cc1 | -12 | 53 | 93* | 49 | 105* | 95* | 60* | 104* | Mdm2-MdmX confirm=103*
CC(=O)N(Cc1ccc(F)cc1)C1=C(NCCc2ccccc2)C(=O)c2ccccc2C1=O | -55* | 104* | 91* | 86* | 103* | 38 | . | . | Mdm2-MdmX confirm=101*
COc1cc(/C=N\NC(=O)CNC(=O)C2COc3ccccc3O2)ccc1O (stereo not drawn) | 0 | 1 | 1 | 0 | 11 | -45 | . | .
Cc1ccc(S(=O)(=O)ON2C(=O)c3cccc4cccc(c34)C2=O)cc1 | 4 | 12 | -1 | -11 | 13 | -17 | . | .
COC(=O)C(C)(C(=O)OC)c1ccc([N+](=O)[O-])cn1 | 14 | -11 | 16 | -5 | 5 | 11 | . | .
N#C/C(=C\c1ccc(Cl)c([N+](=O)[O-])c1)c1ccccn1 | -2 | 1 | 43* | -4 | 93* | 26 | -19 | 95*
CN(C(=O)c1ccc(Br)o1)C1(C)CCS(=O)(=O)C1 (stereo not drawn) | -6 | -4 | 3 | 18 | 4 | 3 | . | .
COc1cc(C(=O)Oc2cc(N)n(S(=O)(=O)c3ccc(F)cc3)n2)cc(OC)c1OC | -15 | 4 | 7 | 17 | 12 | 2 | . | .
Cc1cccc2c1NC(=O)C2(c1ccc(O)cc1)c1ccc(O)cc1 | -45 | 22 | 24 | 48 | 27 | -1 | . | .
N#CC1c2ccccc2C=CN1C(=O)N(c1ccccc1)c1ccccc1 (stereo not drawn) | 6 | 24 | 77* | 45 | 47 | -10 | 6 | 108*
O=c1nc(/C=C/c2cc([N+](=O)[O-])ccc2Cl)cc(C(F)(F)F)[nH]1 | 34 | 0 | 83* | -4 | 20 | -20 | 61* | 79*
COc1cc(OC)cc(-c2cc3nc(C)c(CCC(=O)NCc4ccccc4)c(C)n3n2)c1 | 2 | 30 | 69* | 3 | 21 | 66 | 79* | 87*
CN1CCc2c(sc(NC(=O)c3ccc([N+](=O)[O-])o3)c2C(N)=O)C1 | -23 | 86* | 55* | 82* | 107* | -10 | 55* | 104* | Mdm2-MdmX confirm=101*
Cc1nn(-c2ccccc2)c(Cl)c1CN(C(=O)CCl)c1cccc2ccccc12 | 1 | 25 | 62* | 32 | 95* | 50 | 73* | 106* | Mdm2-MdmX confirm=103*
SMILES | KKLEB cytotox | TRPM1 prom inh | HIF-2a block | CF NFkB block | Peg3 prom inh | Shn3 inh set2 | HIF-2a conf | HIF-1a counter | others
CC(=O)Nc1nc(-c2ccc3c(c2)CCN3C(=O)C2CC2)c(C)s1 | 6 | 13 | -63 | -21 | -15 | -29 | . | . | Mdm2-MdmX confirm=97*
Cc1nn(-c2ccccc2)c(C)c1NS(=O)(=O)c1ccccc1 | 6 | 25 | 41* | 3 | 16 | -10 | 34 | 14
O=C(Cc1coc2cc3c(cc12)CCC3)OCC(=O)N1CCCC1=O | -16 | 26 | 80* | 35 | 28 | 15 | 77* | 83*
COc1ccc(C(=O)OCC(=O)N2CCCCC2)cc1[N+](=O)[O-] | 12 | -5 | -1 | -16 | -4 | -8 | . | .
CCN(CC(=O)Nc1c(F)cccc1F)C(=O)c1cc(S(=O)(=O)N(CC)CC)ccc1N1CCCCC1 | 6 | 23 | 48* | -33 | 40 | 11 | 34 | 36
O=C(NC1CCN(Cc2ccccc2)CC1)c1ccc2c(c1)[nH]c(=O)n2Cc1ccc(F)cc1 | -7 | 22 | 48* | 0 | 18 | 43 | 18 | 24
N=c1n(CCCOc2ccccc2Cl)c2ccccc2n1CC(N)=O | -6 | 31 | -7 | 0 | 29 | . | . | .
CCOC(=O)c1ccc(N=c2sc(C(=O)OC)cc(=O)n2Cc2ccco2)cc1 | -18 | 18 | 82* | 23 | 100* | 36 | 65* | 106*
O=C(CCN1C(=O)/C(=C/c2ccccc2)SC1=S)N1CCCCCC1 | -5 | 25 | 67* | 31 | 105* | -9 | . | . | Mdm2-MdmX confirm=102*
O=C(COC(=O)CCNS(=O)(=O)c1ccccc1)NC(=O)c1ccccc1 | -6 | -2 | 9 | 0 | -7 | 8 | . | .
CCOc1ccc(-c2cc(CCCC(=O)Nc3cccc(OC)c3)no2)cc1 | -6 | ? | 42* | 6 | -13 | 22 | 52* | 70*
CC(O)CNc1nc2c(c(=O)n(C)c(=O)n2C)n1Cc1cccc(C(F)(F)F)c1 (stereo not drawn) | 5 | -2 | 12 | -6 | 8 | 12 | . | .
COc1ccc(-n2nc3c(N4CCC(C(=O)NC5CCCCC5)CC4)nnc(C)c3c2C)cc1 | 4 | 51 | 65* | -7 | 71* | -4 | 5 | 60*
O=C(Nc1ccc(F)cc1)C1CCCN(C2=NS(=O)(=O)c3ccccc32)C1 (stereo not drawn) | -5 | -7 | 21 | 19 | 13 | 6 | . | .
O=C(Nc1ccc(Cl)cc1)/C(=C/c1cccc(O)c1)c1nc2ccccc2s1 | -91* | 92* | 91* | 90* | 101* | 93* | 95* | 106* | Mdm2-MdmX confirm=102*
COC(=O)COc1ccc(S(=O)(=O)N2CCN(c3ccccc3)CC2)cc1 | 10 | -2 | 48* | -5 | 18 | -18 | 4 | -13
